Results filed as inconclusive are left out. Calls of active or inactive are those of the source. The calls were made as follows: active = hit-call score of the fitted dose curve at least 0.9, where 1 is the maximum; inconclusive = response in the unintended direction; inactive = score below 0.9.
Each compound was assayed against Estrogen receptor (Homo sapiens) (UniProt P03372) (assay: ATG_ERa_TRANS: Attagene TRANS-FACTORIAL HepG2 Assay for human Estrogen Receptor alpha (ERa) (AID 2282970)). Conditions: HepG2 Attagene TRANS ERa GAL4 reporter, mRNA.
Sequence of Estrogen receptor (Homo sapiens) (P03372 whole entry, looked up, the tested form may be a part): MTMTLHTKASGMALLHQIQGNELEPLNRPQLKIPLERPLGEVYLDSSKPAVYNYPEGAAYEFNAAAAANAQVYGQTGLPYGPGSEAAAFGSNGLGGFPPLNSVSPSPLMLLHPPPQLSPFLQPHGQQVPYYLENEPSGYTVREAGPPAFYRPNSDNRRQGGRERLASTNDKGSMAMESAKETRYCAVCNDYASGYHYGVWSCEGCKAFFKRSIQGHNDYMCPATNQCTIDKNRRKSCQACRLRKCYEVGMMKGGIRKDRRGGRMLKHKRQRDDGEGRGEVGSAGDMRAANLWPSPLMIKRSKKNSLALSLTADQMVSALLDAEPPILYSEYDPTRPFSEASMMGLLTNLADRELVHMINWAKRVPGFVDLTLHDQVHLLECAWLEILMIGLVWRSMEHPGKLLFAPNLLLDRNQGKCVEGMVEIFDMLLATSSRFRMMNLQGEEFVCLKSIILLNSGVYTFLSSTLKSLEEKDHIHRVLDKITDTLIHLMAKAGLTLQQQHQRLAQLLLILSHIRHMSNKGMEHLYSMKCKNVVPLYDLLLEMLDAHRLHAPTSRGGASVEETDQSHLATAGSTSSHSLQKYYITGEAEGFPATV
Method: ATG_TRANS is a cell-based, multiplexed-readout assay that uses HepG2, a human liver cell line, with measurements taken at 24 hours after chemical dosing in a 24-well plate.ATG_ERa_TRANS is one of 30 assay component(s) measured or calculated from the ATG_TRANS assay. It is designed to make measurements of mRNA induction, a form of inducible reporter, as detected with fluorescence intensity signals by Reverse transcription polymerase chain reaction (RT-PCR) and Capillary electrophoresis technology.Data from the assay component ATG_ERa_TRANS was analyzed into 1 assay endpoint. This assay endpoint, ATG_ERa_TRANS, was analyzed in the positive analysis fitting direction relative to DMSO as the negative control and baseline of activity. Using a type of inducible reporter, measures of mRNA for gain-of-signal activity can be used to understand the reporter gene at the transcription factor-level as they relate to the gene ESR1. Furthermore, this assay endpoint can be referred to as a primary readout, because this assay has produced multiple assay endpoints where this one serves a reporter gene function. To generalize the intended target to other relatable targets, this assay endpoint is annotated to the nuclear receptor intended target family, where the subfamily is steroidal.
Human liver HepG2 cells are transiently transfected with multiple reporter transcription units (MRTUs) in 6-well plates using FuGene 6 reagent (Roche; 3 ml FuGene/1 mg DNA). The MRTU constructs are regulated by a cis-regulating element (promoter). […] A major difference between the CIS and TRANS system is that in CIS activities of endogenous TFs are measured, whereas the TRANS assay evaluates changes in activities of exogenous, chimeric NR-Gal4 proteins. […] At the end of 24 hour incubation, total RNA was isolated using TriZol reagent (Invitrogen). The isolated RNA is then reverse-transcribed using oligo(dT) primer and Mo-MLV reverse transcriptase (Invitrogen) with DNAse I (Ambion) treatment for 30 min. The one-tenth of the produced cDNA was amplified by PCR using Taq DNA polymerase (Invitrogen) and two reporter sequence-specific primers. The PCR products were fluorescently labeled by primer extension with 6-arboxyfluorescein (6-FAM) 5'-labeled reporter sequence-specific primer (2 min at 95 C, 20 s at 68 C and 10 min at 72 C) and these products were digested with 5U of HpaI (New England Biolabs) for 2h at 37 C. […] The raw capillary electrophoresis data was processed using Attagraph software (Attagene).
`Oc1ccc(Cc2ccc(O)cc2)cc1` was tested, and the AC50 was 0.842 µM (active).
`N#Cc1cccnc1` was tested, and the outcome was “inactive”.
For `O=S(=O)(c1ccc(Cl)cc1)c1cc(Cl)c(Cl)cc1Cl`, the outcome was “inactive”.
For `O=C(O)c1cc(I)cc(I)c1I`, the outcome was “inactive”.
With `[Cl][Sn]([c]1ccccc1)([c]1ccccc1)[c]1ccccc1` the outcome was “inactive”.
With `CCOC(=O)CCN(SN(C)C(=O)Oc1cccc2c1OC(C)(C)C2)C(C)C` the outcome was “inactive”.
For `C=C(C)C(=O)OCCCCOC(=O)C(=C)C`, the outcome was “inactive”.
`Cc1ccc(CCl)cc1` was tested, and the outcome was “inactive”.
For `O=S1(=O)OC(c2cc(Br)c(O)c(Br)c2)(c2cc(Br)c(O)c(Br)c2)c2ccccc21`, the outcome was “inactive”.
For `CCCCCCCCCCCCBr`, the outcome was “inactive”.
`O=C1c2ccccc2C(=O)C1C(=O)C(c1ccccc1)c1ccc(Cl)cc1` (stereo not given) was tested, and the outcome was “inactive”.
`Cc1ccccc1OP(=O)(Oc1ccccc1C)Oc1ccccc1C` was tested, and the AC50 was 1.3 µM (active).
For `Cc1cccc(N=Nc2ccc(N(C)C)cc2)c1`, the outcome was “inactive”.
With `O=c1oc2ccccc2c(O)c1C(CC(O)c1ccc(-c2ccc(Br)cc2)cc1)c1ccccc1` (stereo not given) the outcome was “inactive”.
For `OC(Cc1ccccc1Cl)(Cn1cncn1)C1(Cl)CC1` (stereo not given), the AC50 was 13.7 µM (active).
For `Fc1cccc(Cl)c1CCl`, the outcome was “inactive”.
For `C=CC(=O)OCC(COC(=O)C=C)(COC(=O)C=C)COC(=O)C=C`, the outcome was “inactive”.
For `CC(c1ccccc1)(c1ccc(O)cc1)c1ccc(O)cc1`, the AC50 was 0.145 µM (active).
`CC(C)[C@@H](Nc1ccc(C(F)(F)F)cc1Cl)C(=O)OC(C#N)c1cccc(Oc2ccccc2)c1` (stereo not given in full) was tested, and the outcome was “inactive”.
`C=CCCl` was tested, and the outcome was “inactive”.
`CCCSP(=S)(OCC)Oc1ccc(Cl)cc1Cl` (stereo not given) was tested, and the AC50 was 2.91 µM (active).
In the case of `O=S(=O)(Oc1ccc(Cl)cc1)c1ccc(Cl)cc1`, the AC50 is reported as 10.7 µM (active).
With `Cc1ccc2nc3sc(=O)sc3nc2c1` the outcome was “inactive”.
`CCCCCCCCCCCCN(C)C` was tested, and the outcome was “inactive”.
`c1ccc2sc(SNC3CCCCC3)nc2c1` was tested, and the outcome was “inactive”.
`CC(C)(C)c1cc([N+](=O)[O-])cc(C(C)(C)C)c1O` was tested, and the outcome was “inactive”.
For `OCC(c1ccc(Cl)cc1)c1ccc(Cl)cc1`, the outcome was “inactive”.
For `CCOP(=O)(OCC)OC(=CCl)c1ccc(Cl)cc1Cl`, the AC50 was 26 µM (active).
For `O=C(Cl)OCCOCCOC(=O)Cl`, the outcome was “inactive”.
With `CCCCN(CCCC)C(=S)S` the outcome was “inactive”.
`CC(C)=CC1C(C(=O)OCc2cccc(Oc3ccccc3)c2)C1(C)C` (stereo not given) was tested, and the AC50 was 12.8 µM (active).
In the case of `CC(C)CP(=S)(S)CC(C)C`, the outcome is reported as “inactive”.
With `CCCCOC(C)=O` the outcome was “inactive”.
With `OC(Cc1ccccc1Cl)(Cn1[nH]cnc1=S)C1(Cl)CC1` (stereo not given) the AC50 was 5.83 µM (active).
With `Nc1nc(=S)[nH][nH]1` the outcome was “inactive”.
`CC(=O)CN(CC(C)=O)N=O` was tested, and the outcome was “inactive”.
`Oc1c(Br)cc(Br)cc1Br` was tested, and the AC50 was 5.59 µM (active).
`Oc1cccc(-c2ccccc2)c1` was tested, and the AC50 was 6.57 µM (active).
With `CCOP(=S)(OCC)Oc1ccc(Cl)cc1Cl` the AC50 was 7.91 µM (active).
With `N#CCCC(Br)(C#N)CBr` (stereo not given) the outcome was “inactive”.

From PubChem BioAssay (EPA / NIEHS)
